Laboratory results taken from PubChem BioAssay (NCI).
About 83,000 compounds went through this panel and 20% of them were active in at least one assay; those are over-represented in the sample as a whole.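 Growth was measured after 48 h exposure to one concentration of compound in 96-well plates. Values under 10 count as active.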 A number with no mark means an inactive call. Active and inactive are the calls of the source.

Key:
Test in all cases: NCI-60 one-dose screen, 48 h (100 = growth as untreated, 0 = no growth, -100 = all killed)
Settings in all cases: 10 µM unless noted
[1] = tested on: DU-145 prostate
[2] = tested on: K-562 leukemia
[3] = tested on: MDA-MB-231 breast
[4] = tested on: RXF 393 renal
[5] = tested on: SF-268 CNS
[6] = tested on: SF-295 CNS
[7] = tested on: SF-539 CNS
[8] = tested on: UACC-257 melanoma
[9] = tested on: M14 melanoma
[10] = tested on: HCT-15 colon
[11] = tested on: HT29 colon
[12] = tested on: SNB-75 CNS
[13] = tested on: SNB-19 CNS
[14] = tested on: U251 CNS
[15] = tested on: PC-3 prostate
[16] = tested on: SK-MEL-5 melanoma
[17] = tested on: UACC-62 melanoma
[18] = tested on: LOX IMVI melanoma
[19] = tested on: SK-MEL-28 melanoma
[20] = tested on: MALME-3M melanoma

SMILES	growth [1]	growth [2]	growth [3]	growth [4]	growth [5]	growth [6]	growth [7]	growth [8]	growth [9]	growth [10]	growth [11]	growth [12]	growth [13]	growth [14]	growth [15]	growth [16]	growth [17]	growth [18]	growth [19]	growth [20]
C(=C\c1nc2ccccc2[nH]1)/c1nc2ccccc2[nH]1	107%	90%	90.4%	122%	110%	100%	104%	86.6%	100%	100%	103%	86.2%	109%	106%	90%	92.8%	91.1%	98.1%	104%	
O[C@H]1CO[C@H]2[C@@H]1OC[C@@H]2Oc1ccc(Nc2ccnc(Nc3ccc(O[C@H]4CO[C@H]5[C@@H]4OC[C@@H]5O)c(Cl)c3)n2)cc1Cl	7.26% (active)	5.05% (active)	21.8%		16.4%	7.74% (active)	8.89% (active)	31.8%		26.4%	9.26% (active)	-1.57% (active)	7.59% (active)	7.71% (active)	15.7%		-74% (active)	-8.35% (active)	20.4%	13.2%
CCN(CC)CCOc1ccc(/C(=C(\C)c2ccc(F)c(OC)c2)c2ccc(Cl)cc2)cc1	41.3%	-7.49% (active)	27.9%		53%	-21.6% (active)	-68.3% (active)	12.3%		2.58% (active)	9.08% (active)	31.9%	8.37% (active)	3.13% (active)	14.8%		-44.8% (active)	-94.1% (active)	-64.6% (active)	-81.6% (active)
COc1ccc(CN2C(=O)/C(=C\c3cc(OC)c(OC)c(OC)c3)c3ccccc32)cc1	9.87% (active)	5.28% (active)	5.55% (active)	-69.6% (active)	10.4%	-46% (active)	-84.9% (active)	-9.5% (active)	-32% (active)	-55.8% (active)	0.194% (active)	8.57% (active)	60.3%	-73.6% (active)	10.9%	-25.1% (active)	-8.88% (active)	-76% (active)	-34.9% (active)	
C/C(Cc1ccc(Cl)cc1)=C(/c1ccc(Cl)cc1)c1ccc(OCCN(C)C)cc1	62.3%	-4.72% (active)	74.1%		85.6%	97.2%	66.7%	71.3%		2.19% (active)	8.12% (active)	68.7%		38.2%	58.1%	67.5%	82%	-88% (active)		37.1%
CC1(C)N=C(N)N=C(N)N1c1cccc(CN)c1	109%	116%	98.8%	103%	101%	94.7%	99.3%	86.5%	96.7%	97.8%	95.7%	73.6%	100%	98.9%	87.3%	109%	95.9%	89.2%	106%	
C=C1C(=O)O[C@H]2[C@H]1CC/C(COC(=O)/C=C\C(=O)NCc1ccc(Cn3c(=O)sn(CCCC)c3=O)cc1)=C\CC[C@@]1(C)O[C@@H]21	-95.5% (active)	0.287% (active)	-84.4% (active)		-64.4% (active)	65.1%	-98.9% (active)	-52.8% (active)		-29.8% (active)	-22.2% (active)	-63.6% (active)	20.5%	-64.3% (active)	-59.7% (active)		-97.4% (active)	-83.5% (active)	-92.1% (active)	-93.3% (active)
O=C1C=CC(=Nc2cc(Br)c(O)c(Br)c2)C=C1	102%	12.6%	72.6%		82.7%	101%	86.4%	90.9%		65.1%	62%	68.3%	96.8%	43.7%		87.4%	67.6%	48.6%	75.1%	70.2%
c1ccc([P+](CCCc2n(Cc3ccc4ccccc4c3)c3ccccc3[n+]2Cc2ccc3ccccc3c2)(c2ccccc2)c2ccccc2)cc1	82.1%	23.7%	51%		79%	41.1%	36.8%	84%		85.5%	23.9%	91%		46.5%	67.5%		37.8%	13.8%	37.1%	65.2%
COc1cc2oc(-c3cccc(C(=O)Nc4ccc(C#N)cc4)c3)cc(=O)c2c(O)c1OC	34.2%	66.4%		102%	50%	36.8%	82.4%	88.9%		75%	53.9%	83.9%	44%	61.3%	7.86% (active)	70.3%	41.5%	55.7%	32.8%	47.7%
C=C(C)[C@@H]1CC[C@@]2(C(=O)O)CC[C@]3(C)C(CCC4[C@@]5(C)CCC(OS(=O)(=O)c6ccccc6)C(C)(C)C5CC[C@]43C)C12 (stereo partly specified)	55.4%	46.5%	67.4%	73.8%	70.6%	-32.7% (active)	52.4%	32%	60.8%	39.7%	58.4%	86.1%	83.6%	41.5%	44.4%	35.6%	47.5%	53.8%	86%	
COc1ccc(OC)c(C(=O)Nc2cccc(-c3cc(=O)c4ccccc4o3)c2)c1	88.1%	90.1%	83.4%		74.2%	88.6%	84.4%	100%		93.4%	91.3%	64.4%	70.7%	93.8%	92.8%		87.1%	97.4%	104%	83.3%
COc1cc2oc3cc(C)oc(=O)c3c2cc1OC	99.6%	128%	99.4%	104%	108%	89.7%	94.8%	92.8%	102%	91.9%	91.5%	103%	86.8%	102%	98.4%	95.1%	90.9%	103%	115%	
COc1ccc(/C=C2\COc3ccc(O)cc3C2=O)c(OC)c1	65.8%	12.4%	60.9%		70.2%	80.1%	57.5%	74.8%		34.4%	38.2%	47.5%		50.3%	57.2%		50%	45.4%	64%	60.9%
COc1cc2oc(-c3cccc(C(=O)Nc4ccc(C)cc4)c3)cc(=O)c2c(OC)c1OC	48.2%	28%		-7.43% (active)	57.7%	-47% (active)	45.8%	29.9%		17.6%	11.2%	45.5%	67.9%	42.1%	45%	-60.3% (active)	-33.8% (active)	-7.81% (active)	7.12% (active)	27.3%
NC(=S)N/N=C/C(=O)O	106%	32.7%	97.1%	107%	92.4%	71.9%	104%	86.1%	93.9%	93.7%	80%	99.2%	108%	102%	70%	103%	106%	93.3%	111%	
COC(=O)[C@]12CC[C@@H](C)[C@H](C)[C@@H]1C1=CC[C@@H]3[C@@]4(C)C(C=O)=C[C@@](C)(CO)C4=CC[C@@]3(C)[C@]1(C)CC2	39.9%	16.4%	53.2%		48.3%	24.9%	29.8%		28.5%	9.41% (active)	14.5%	62.6%	39.4%	23.4%	16.2%	35.2%	42.9%	26.1%	26.9%	60.1%
